Experimental data as given in PubChem BioAssay (Tox21).
A number with no mark means an inactive call. Results filed as inconclusive are left out. Where a call stands in place of a potency, no number is given. Activity calls are given as the source filed them. Unless noted, the call rests on the fitted dose curve; in most records, active means well fitted curve in the direction sought with a large enough effect in the repeat runs; inconclusive means weak or mixed curves; inactive means no such curve, though single readings can be large; an effect the other way counts as inactive or inconclusive.

Assays:
[1] = target: Estrogen receptor beta (Homo sapiens) (UniProt Q92731); assay: qHTS assay to identify small molecule antagonists of the estrogen receptor beta (ER-beta) signaling pathway (AID 1259378; active means well fitted inhibition curve with a large enough effect in the signal ratio in the repeat runs, not every such curve was filed as active; the % refers to the signal ratio; further: potency means the concentration at half of the fitted maximal effect)
How it was run: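 ER-beta-UAS-bla HEK293T cells in 2% charcoal-stripped FBS medium treated with compound plus 1nM final 17-beta-estradiol for 16 hr at 37C. Beta-lactamase reporter read by FRET substrate fluorescence after 2 hours at room temperature.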

[2] = qHTS assay to identify small molecule agonists of the androgen receptor (AR) signaling pathway in the presence of an antagonist - cell viability counter screen (AID 1259379); further: nearly all actives have a fitted effect of over 25% in size; further: potency means the concentration at half of the fitted maximal effect
How it was run: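 MDA-kb2 human breast carcinoma cells (stable MMTV-luciferase, AR/GR responsive) were seeded 3,000 cells/well, pre-incubated 5 hr at 37C without CO2, then given 3.0uM nilutamide and compounds at 15 concentrations for 16 hr. Viability was read by CellTiter-Fluor fluorescence.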

[3] = qHTS assay to identify small molecule antagonists of the estrogen receptor beta (ER-beta) signaling pathway - cell viability counter screen (AID 1259382); further: nearly all actives have a fitted effect of over 55% in size; further: potency means the concentration at half of the fitted maximal effect
How it was run: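 ER-beta-UAS-bla HEK293T cells (2,000/well, 2% charcoal-stripped FBS) were pre-incubated 6 hr at 37C, then given compound plus 1nM final 17-beta-estradiol for 16 hr. Viability was read in the same wells by CellTiter-Glo luminescence after 30 min at room temperature.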

[4] = target: Estrogen receptor (Homo sapiens) (UniProt P03372); assay: qHTS assay to identify small molecule agonists of the estrogen receptor alpha (ER-alpha) signaling pathway in the presence of an antagonist (AID 1259383; calls by dose curve; further: nearly all actives have a fitted effect of over 15% in size; further: potency means the concentration at half of the fitted maximal effect; on activation: top concentration of the series differs between compounds)
How it was run: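 VM7Luc4E2 cells (endogenous full-length ER-alpha, 4×ERE-luciferase) were precultured 5 days in phenol red-free medium with 10% charcoal-stripped FBS, given 10.0nM ICI-182,780 (final), then treated with compounds at 15 concentrations for 22hr at 37C; luminescence read with ONE-Glo.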

[5] = qHTS assay to identify small molecule agonists or antagonists of the thyroid stimulating hormone receptor (TSHR) signaling pathway - wild type cell line counter screen (AID 1259384; calls by dose curve)
How it was run: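 Wild-type Hek293 cells, 800/well, 18 h at 37C, then compound with Ro20-1724 for 30 min RT. cAMP by HTRF (cAMP-d2/anti-cAMP cryptate), 1 h RT, fluorescence read. 15 concentrations, triplicates.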

[6] = target: Thyrotropin receptor (Homo sapiens) (UniProt P16473); assay: qHTS assay to identify small molecule antagonists of the thyroid stimulating hormone receptor (TSHR) signaling pathway (AID 1259385; calls by dose curve; further: nearly all actives have a fitted effect of over 20% in size; further: potency means the concentration at half of the fitted maximal effect)
How it was run: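 TSHR-HEK293 cells (800/well) plated 18 h, then compounds with Ro20-1724 and TSH at 1.5 ng/mL final, 30 min at room temperature. cAMP quantified by HTRF (cAMP-d2/anti-cAMP-cryptate, 1 h); 15 concentrations in triplicate.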

[7] = qHTS assay to identify small molecule agonists of the estrogen receptor alpha (ER-alpha) signaling pathway in the presence of an antagonist - cell viability counter screen (AID 1259386);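 further: cells exposed to compounds for 22 h at 37 °C before the viability read; nearly all actives have a fitted effect of over 30% in size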; further: potency means the concentration at half of the fitted maximal effect
How it was run: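 VM7Luc4E2 cells (endogenous full-length ER-alpha, 4×ERE-luciferase) were held 5 days in phenol red-free medium with 10% charcoal-stripped FBS, plated, then given 10.0nM ICI-182,780 and compounds at 15 concentrations for 22hr at 37C; viability read by CellTiter-Fluor fluorescence.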

[8] = qHTS assay to identify small molecule antagonists of the progesterone receptor (PR) signaling pathway - cell viability counter screen (AID 1346798); further: series mostly up to about 92 µM; nearly all actives have a fitted effect of over 50% in size
How it was run: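 ATP content as viability readout: CellTiter-Glo luminescence, 30 min room temperature, in PR-UAS-bla HEK293T cells after 16 hr compound/R5020 treatment at 37C and 5% CO2.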

[9] = qHTS assay to identify small molecule agonists of the progesterone receptor (PR) signaling pathway - cell viability counter screen (AID 1346799; calls by dose curve; further: nearly all actives have a fitted effect of over 45% in size; further: potency means the concentration at half of the fitted maximal effect)
How it was run: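 Cytotoxicity in PR-bla HEK293T cells: 16 h compound, 37C; CellTiter-Glo added post-FRET read; luminescence after 30 min RT.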

[10] = qHTS assay to identify small molecule antagonists of the TGF-beta/Smad signaling pathway - cell viability counter screen (AID 1346824); further: nearly all actives have a fitted effect of over 50% in size
How it was run: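 SBE-bla HEK 293T cells, incubated overnight, then compound plus 0.25 ng/mL TGF-beta1 (stock added) for 5 hr at 37 C. Viability was read in the same wells by CellTiter-Glo luminescence after 30 min at room temperature.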

[11] = qHTS assay to identify small molecule agonists of the TGF-beta/Smad signaling pathway - cell viability counter screen (AID 1346829); further: top concentration of the series differs between compounds; nearly all actives have a fitted effect of over 45% in size
How it was run: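 Tox21 qHTS format: SBE-bla HEK 293T cells treated with DMSO-dissolved compounds for 5 hr; CellTiter-Glo luminescence after 30 min at room temperature.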

[12] = qHTS assay to identify small molecule agonists of the TGF-beta/Smad signaling pathway (AID 1346859; active means well fitted activation curve with a large enough effect in the signal ratio in the repeat runs, not every such curve was filed as active; the % refers to the signal ratio; further: series mostly up to about 77 µM)
How it was run: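 Stable Smad binding element-beta-lactamase HEK 293T cells; 5 hr compound exposure at 37 C under 5% CO2; 2 hr room-temperature substrate step; fluorescence excited at 405 nm, collected at 460 nm and 530 nm.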

[13] = target: Thyrotropin-releasing hormone receptor (Homo sapiens) (UniProt P34981); assay: qHTS assay to identify small molecule antagonists of the thyrotropin-releasing hormone receptor (TRHR) signaling pathway (AID 1346877; active means well fitted inhibition curve with a large enough effect in the repeat runs, not every such curve was filed as active; further: series mostly up to about 51 µM)
How it was run: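 TRHR-expressing HEK293 cells were seeded, cultured 18 h at 37 °C, then loaded with calcium dye for 2 h. Compounds were pre-incubated 5 min at room temperature before 1 nM TRH (final) was added, and kinetic fluorescence was recorded for 3 min.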

[14] = target: Thyrotropin-releasing hormone receptor (Homo sapiens) (UniProt P34981); assay: qHTS assay to identify small molecule agonists of the thyrotropin-releasing hormone receptor (TRHR) signaling pathway (AID 1346891; calls by dose curve; further: series mostly up to about 58 µM)
How it was run: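 In 1536-format, 1500 TRHR-Hek293 cells per well grew 18 h, took up calcium dye for 2 h at 37 °C, received compound, and were read kinetically; 15-point titrations, triplicates.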

[15] = target: Estrogen receptor beta (Homo sapiens) (UniProt Q92731); assay: qHTS assay to identify small molecule agonists of the estrogen receptor beta (ER-beta) signaling pathway (AID 1259377; active means well fitted activation curve with a large enough effect in the signal ratio in the repeat runs, not every such curve was filed as active; the % refers to the signal ratio; further: potency means the concentration at half of the fitted maximal effect)
How it was run: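 In HEK293T cells bearing a UAS-beta-lactamase reporter under ER-beta control, DMSO-delivered compounds were incubated for 16 hr at 37C. Activity was detected as fluorescence 2 hours after LiveBLAzer B/G FRET substrate addition.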

[16] = qHTS assay to identify small molecule agonists of the estrogen receptor beta (ER-beta) signaling pathway - cell viability counter screen (AID 1259380); further: nearly all actives have a fitted effect of over 30% in size; further: potency means the concentration at half of the fitted maximal effect
How it was run: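 ER-beta-UAS-bla HEK293T cells in medium with 2% charcoal-stripped FBS were preincubated 6 hr at 37C, dosed with compound in DMSO for 16 hr, then after the bla read, CellTiter-Glo was added for 30 min at room temperature; luminescence recorded.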

[17] = target: Androgen receptor (Homo sapiens) (UniProt P10275); assay: qHTS assay to identify small molecule agonists of the androgen receptor (AR) signaling pathway in the presence of an antagonist (AID 1259381; calls by dose curve; further: nearly all actives have a fitted effect of over 15% in size)
How it was run: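 MDA-kb2 human breast carcinoma cells carrying an MMTV-luciferase reporter (AR- and GR-responsive) were treated with compounds at 15 concentrations plus 3.0uM final nilutamide for 16hr at 37C without CO2; luminescence was read after ONE-Glo addition.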

[18] = target: Progesterone receptor (Homo sapiens) (UniProt P06401); assay: qHTS assay to identify small molecule agonists of the progesterone receptor (PR) signaling pathway (AID 1346784; calls by dose curve; further: nearly all actives have a fitted effect of over 30% in size)
How it was run: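 Using charcoal-stripped serum (2%) to limit endogenous steroids, PR-UAS-bla HEK 293T cells received compounds for 16 hr at 37C after 6 hr plating; beta-lactamase FRET fluorescence was recorded following 2 hr substrate loading at room temperature.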

[19] = target: Progesterone receptor (Homo sapiens) (UniProt P06401); assay: qHTS assay to identify small molecule antagonists of the progesterone receptor (PR) signaling pathway (AID 1346795; active means well fitted inhibition curve with a large enough effect in the signal ratio in the repeat runs, not every such curve was filed as active; the % refers to the signal ratio; further: potency means the concentration at half of the fitted maximal effect)
How it was run: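 Inhibition of R5020-induced (1 nM final) beta-lactamase reporter signal in PR-UAS-bla HEK293T cells was scored by FRET fluorescence after overnight (16 hr) compound treatment.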

Sequence of Thyrotropin-releasing hormone receptor (Homo sapiens) (P34981 whole entry, looked up): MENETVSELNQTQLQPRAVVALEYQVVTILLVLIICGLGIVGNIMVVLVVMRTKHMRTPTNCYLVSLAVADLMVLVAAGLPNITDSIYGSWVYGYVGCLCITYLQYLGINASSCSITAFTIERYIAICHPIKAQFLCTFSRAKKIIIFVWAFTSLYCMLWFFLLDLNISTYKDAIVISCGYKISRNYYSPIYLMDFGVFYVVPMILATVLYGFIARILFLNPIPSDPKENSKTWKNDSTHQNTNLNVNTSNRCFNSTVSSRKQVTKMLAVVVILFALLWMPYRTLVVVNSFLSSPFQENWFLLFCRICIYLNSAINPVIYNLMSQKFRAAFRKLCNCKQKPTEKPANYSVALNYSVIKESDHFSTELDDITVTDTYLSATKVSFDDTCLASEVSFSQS
Sequence of Progesterone receptor (Homo sapiens) (P06401 whole entry, looked up): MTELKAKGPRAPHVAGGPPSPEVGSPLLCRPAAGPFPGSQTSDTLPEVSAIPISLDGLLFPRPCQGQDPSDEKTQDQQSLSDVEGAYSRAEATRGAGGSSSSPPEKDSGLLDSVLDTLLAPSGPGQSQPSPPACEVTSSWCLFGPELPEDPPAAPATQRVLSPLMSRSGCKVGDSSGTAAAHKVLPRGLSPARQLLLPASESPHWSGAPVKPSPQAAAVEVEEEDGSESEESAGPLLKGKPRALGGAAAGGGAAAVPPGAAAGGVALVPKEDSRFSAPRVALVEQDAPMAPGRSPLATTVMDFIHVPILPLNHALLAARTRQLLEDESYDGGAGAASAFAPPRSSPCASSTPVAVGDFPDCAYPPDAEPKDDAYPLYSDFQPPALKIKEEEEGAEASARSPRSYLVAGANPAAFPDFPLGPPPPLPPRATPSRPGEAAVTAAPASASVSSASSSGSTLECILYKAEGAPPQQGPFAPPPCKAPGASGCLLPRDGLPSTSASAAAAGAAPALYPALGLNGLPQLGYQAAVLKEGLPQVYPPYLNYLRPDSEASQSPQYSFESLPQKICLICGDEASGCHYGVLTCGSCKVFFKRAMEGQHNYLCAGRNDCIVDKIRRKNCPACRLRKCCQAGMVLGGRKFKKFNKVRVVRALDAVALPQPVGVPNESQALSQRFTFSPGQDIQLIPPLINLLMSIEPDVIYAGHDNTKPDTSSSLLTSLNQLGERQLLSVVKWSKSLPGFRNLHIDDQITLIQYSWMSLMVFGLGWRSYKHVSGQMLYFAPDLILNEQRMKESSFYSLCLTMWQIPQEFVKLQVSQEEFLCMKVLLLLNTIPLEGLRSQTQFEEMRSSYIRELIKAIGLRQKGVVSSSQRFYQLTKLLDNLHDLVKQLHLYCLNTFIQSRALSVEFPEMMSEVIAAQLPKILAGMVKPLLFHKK
Sequence of Estrogen receptor beta (Homo sapiens) (Q92731 whole entry, looked up): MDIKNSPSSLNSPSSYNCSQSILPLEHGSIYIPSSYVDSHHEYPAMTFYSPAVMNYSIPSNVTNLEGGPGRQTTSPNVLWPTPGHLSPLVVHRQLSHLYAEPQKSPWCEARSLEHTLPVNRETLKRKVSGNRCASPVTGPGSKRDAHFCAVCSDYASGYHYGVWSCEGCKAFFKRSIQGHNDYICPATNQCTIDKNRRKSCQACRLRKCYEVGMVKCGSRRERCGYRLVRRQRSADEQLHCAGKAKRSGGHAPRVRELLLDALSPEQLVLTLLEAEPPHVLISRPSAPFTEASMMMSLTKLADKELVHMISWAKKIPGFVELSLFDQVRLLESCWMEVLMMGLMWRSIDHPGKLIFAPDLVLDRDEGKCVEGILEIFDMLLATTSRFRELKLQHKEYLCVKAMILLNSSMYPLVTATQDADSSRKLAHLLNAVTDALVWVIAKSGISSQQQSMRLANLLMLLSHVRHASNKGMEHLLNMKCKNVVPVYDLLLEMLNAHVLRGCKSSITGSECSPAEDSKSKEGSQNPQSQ
Sequence of Estrogen receptor (Homo sapiens) (P03372 whole entry, looked up): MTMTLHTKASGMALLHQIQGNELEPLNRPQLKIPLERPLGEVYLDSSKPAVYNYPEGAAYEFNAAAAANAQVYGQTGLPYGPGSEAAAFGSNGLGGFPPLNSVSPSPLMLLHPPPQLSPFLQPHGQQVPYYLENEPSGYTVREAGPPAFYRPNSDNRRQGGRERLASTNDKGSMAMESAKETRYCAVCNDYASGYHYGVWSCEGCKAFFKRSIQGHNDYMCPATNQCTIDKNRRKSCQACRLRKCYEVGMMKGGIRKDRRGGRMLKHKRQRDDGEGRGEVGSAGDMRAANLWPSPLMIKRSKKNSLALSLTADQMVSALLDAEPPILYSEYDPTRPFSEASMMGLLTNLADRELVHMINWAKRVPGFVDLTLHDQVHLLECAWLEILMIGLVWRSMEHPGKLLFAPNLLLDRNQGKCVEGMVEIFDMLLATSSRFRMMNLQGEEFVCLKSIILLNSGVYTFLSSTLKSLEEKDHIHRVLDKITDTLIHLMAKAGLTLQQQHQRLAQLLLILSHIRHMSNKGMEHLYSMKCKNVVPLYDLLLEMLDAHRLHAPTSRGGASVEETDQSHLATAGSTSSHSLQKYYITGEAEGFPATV
Sequence of Androgen receptor (Homo sapiens) (P10275 whole entry, looked up): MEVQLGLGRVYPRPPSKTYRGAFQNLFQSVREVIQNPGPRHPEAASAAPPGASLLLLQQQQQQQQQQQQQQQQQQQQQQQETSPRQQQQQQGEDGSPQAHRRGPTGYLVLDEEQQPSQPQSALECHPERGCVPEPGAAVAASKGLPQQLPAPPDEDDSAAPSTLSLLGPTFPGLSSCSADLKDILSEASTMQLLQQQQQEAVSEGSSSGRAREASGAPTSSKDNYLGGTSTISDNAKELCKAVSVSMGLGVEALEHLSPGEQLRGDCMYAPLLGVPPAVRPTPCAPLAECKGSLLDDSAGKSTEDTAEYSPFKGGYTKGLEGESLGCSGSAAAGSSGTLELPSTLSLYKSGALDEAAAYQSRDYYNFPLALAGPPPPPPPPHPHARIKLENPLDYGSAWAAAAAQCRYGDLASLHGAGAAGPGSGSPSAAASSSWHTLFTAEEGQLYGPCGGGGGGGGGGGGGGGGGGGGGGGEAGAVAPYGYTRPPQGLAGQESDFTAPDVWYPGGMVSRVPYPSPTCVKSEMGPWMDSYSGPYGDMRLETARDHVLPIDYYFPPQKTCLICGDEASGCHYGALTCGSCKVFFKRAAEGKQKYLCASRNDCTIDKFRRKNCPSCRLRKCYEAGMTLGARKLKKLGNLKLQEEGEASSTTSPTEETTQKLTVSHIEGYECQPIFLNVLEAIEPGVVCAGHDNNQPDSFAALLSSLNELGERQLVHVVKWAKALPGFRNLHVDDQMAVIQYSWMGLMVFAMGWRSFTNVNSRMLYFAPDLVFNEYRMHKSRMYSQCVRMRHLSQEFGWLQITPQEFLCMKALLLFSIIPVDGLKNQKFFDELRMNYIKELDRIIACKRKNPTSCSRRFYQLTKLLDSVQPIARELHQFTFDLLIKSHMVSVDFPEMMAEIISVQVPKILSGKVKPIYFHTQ
Sequence of Thyrotropin receptor (Homo sapiens) (P16473 whole entry, looked up): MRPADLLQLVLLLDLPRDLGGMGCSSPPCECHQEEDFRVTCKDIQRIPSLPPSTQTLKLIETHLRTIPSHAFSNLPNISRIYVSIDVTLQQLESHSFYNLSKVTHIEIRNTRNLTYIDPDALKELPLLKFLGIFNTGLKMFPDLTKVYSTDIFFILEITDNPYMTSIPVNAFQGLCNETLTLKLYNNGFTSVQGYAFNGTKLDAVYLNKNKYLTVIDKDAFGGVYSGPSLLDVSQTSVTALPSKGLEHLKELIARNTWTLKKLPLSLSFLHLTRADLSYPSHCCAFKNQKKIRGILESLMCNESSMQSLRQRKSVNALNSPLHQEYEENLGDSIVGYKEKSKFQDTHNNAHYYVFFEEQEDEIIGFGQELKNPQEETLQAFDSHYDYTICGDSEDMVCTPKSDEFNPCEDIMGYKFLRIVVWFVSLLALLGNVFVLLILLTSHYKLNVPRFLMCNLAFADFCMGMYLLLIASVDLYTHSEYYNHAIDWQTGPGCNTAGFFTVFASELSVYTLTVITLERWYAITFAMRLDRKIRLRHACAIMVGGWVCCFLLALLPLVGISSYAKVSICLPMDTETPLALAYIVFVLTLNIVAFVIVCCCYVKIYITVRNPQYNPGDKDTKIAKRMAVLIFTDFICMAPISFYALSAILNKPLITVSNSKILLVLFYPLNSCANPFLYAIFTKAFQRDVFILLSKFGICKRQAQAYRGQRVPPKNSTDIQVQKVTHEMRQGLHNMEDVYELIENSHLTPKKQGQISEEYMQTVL

SMILES	Potency [1]	Potency [2]	Potency [3]	Potency [4]	Potency [5]	Potency [6]	Potency [7]	Potency [8]	Potency [9]	Potency [10]	Potency [11]	outcome [12]	outcome [13]	Potency [14]	Potency [15]	Potency [16]	Potency [17]	outcome [18]	Potency [19]
CN(C)CCCNCCCN	inactive	inactive	inactive	inactive	inactive	inactive	inactive	inactive	inactive	inactive	inactive	inactive	inactive	inactive	–	–	–	–	–
O=C(c1ccc(O)cc1)c1ccc(O)cc1	inactive	–	inactive	21.7 µM (active)	–	inactive	inactive	–	–	inactive	inactive	inactive	inactive	inactive	6.11 µM (active)	inactive	inactive	inactive	–
CN1CCN(C2=Nc3cc(Cl)ccc3Nc3ccccc32)CC1	–	–	–	inactive	inactive	inactive	–	inactive	inactive	inactive	inactive	inactive	inactive	inactive	inactive	29.8 µM (active)	–	inactive	23.7 µM (active)
CN(C(=O)CCCOc1ccc2[nH]c(=O)ccc2c1)C1CCCCC1	–	inactive	inactive	–	inactive	–	inactive	–	–	inactive	inactive	–	inactive	inactive	inactive	inactive	–	inactive	–
C=Cc1c(C)c2cc3[nH]c(cc4nc(cc5nc(cc1[nH]2)C(C)=C5CCC(=O)O)C(CCC(=O)O)=C4C)c(C)c3C=C	inactive	21.1 µM (active)	inactive	inactive	–	–	26.6 µM (active)	inactive	inactive	inactive	inactive	inactive	inactive	inactive	–	inactive	–	inactive	inactive
COc1ccccc1OC(=O)Oc1ccccc1OC	inactive	inactive	–	–	inactive	inactive	inactive	inactive	inactive	inactive	inactive	inactive	inactive	inactive	–	23.7 µM (active)	inactive	inactive	26.6 µM (active)
CC(C)c1cccc(C(C)C)c1NC(=O)NS(=O)(=O)c1cc(C(C)(C)O)co1	inactive	inactive	inactive	–	inactive	inactive	inactive	inactive	inactive	inactive	inactive	inactive	–	–	–	inactive	–	inactive	inactive
O=C(Nc1ccccc1)OCC(CN1CCCCC1)OC(=O)Nc1ccccc1 (stereo unspecified)	26.6 µM (active)	inactive	–	inactive	inactive	18.8 µM (active)	inactive	inactive	inactive	inactive	inactive	–	inactive	inactive	inactive	26.6 µM (active)	–	inactive	23.7 µM (active)
Cc1ccc(C(=O)C(C)CN2CCCCC2)cc1 (stereo unspecified)	inactive	inactive	inactive	inactive	inactive	inactive	–	inactive	inactive	inactive	inactive	inactive	inactive	inactive	inactive	inactive	–	inactive	inactive
c1ccc(OCc2ccc(CCCN3CCOCC3)cc2)cc1	inactive	29.8 µM (active)	inactive	inactive	inactive	inactive	–	–	–	inactive	inactive	–	inactive	inactive	–	inactive	inactive	inactive	–
Nc1ccc(C(=O)N2CC3CC(CN(Cc4ccccc4)C3)C2)cc1	inactive	inactive	inactive	inactive	inactive	inactive	–	inactive	–	inactive	inactive	inactive	inactive	inactive	inactive	–	–	–	–
Cc1nc2ccccc2n1Cc1ccc(Cl)cc1	–	–	inactive	inactive	–	–	13.3 µM (active)	–	–	inactive	inactive	inactive	–	–	inactive	–	–	inactive	13.3 µM (active)
CN1CCC(=C2c3ccccc3CCc3sccc32)CC1	–	–	21.1 µM (active)	inactive	inactive	inactive	inactive	–	15 µM (active)	inactive	inactive	inactive	–	–	inactive	26.6 µM (active)	–	inactive	–
c1ccc(-c2nc[nH]c2-c2ccccc2)cc1	–	inactive	inactive	–	inactive	inactive	–	inactive	inactive	inactive	inactive	inactive	inactive	inactive	inactive	inactive	–	inactive	–
Cc1occc1S	inactive	inactive	inactive	inactive	inactive	–	inactive	–	inactive	inactive	inactive	inactive	inactive	inactive	inactive	–	–	inactive	inactive
CCCCOCCOCCOCCOCCO	inactive	–	inactive	inactive	inactive	inactive	inactive	–	–	inactive	inactive	inactive	inactive	inactive	inactive	–	–	inactive	–
CC(CN)CCCN (stereo unspecified)	inactive	–	inactive	inactive	inactive	inactive	inactive	inactive	inactive	inactive	inactive	–	inactive	inactive	inactive	inactive	–	inactive	inactive
